The source made the active and inactive calls.
Columns and labels:
Albumin (Bos taurus) = Albumin (Bos taurus) (UniProt P02769); assay: compounds binding labelled BSA control protein – biochemical, small-molecule microarray, Alexa647 label, 635/667 nm fluorescence, artefact control for SMM control protein annotation, profiling panel (AID 1118); settings: BSA-A647 binding, fluorescence 635 nm, higher = more signal;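 further: score merges 667 nm emission intensity and signal-to-noise per printed compound spot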
Chain of Albumin (Bos taurus) (P02769 whole entry, looked up): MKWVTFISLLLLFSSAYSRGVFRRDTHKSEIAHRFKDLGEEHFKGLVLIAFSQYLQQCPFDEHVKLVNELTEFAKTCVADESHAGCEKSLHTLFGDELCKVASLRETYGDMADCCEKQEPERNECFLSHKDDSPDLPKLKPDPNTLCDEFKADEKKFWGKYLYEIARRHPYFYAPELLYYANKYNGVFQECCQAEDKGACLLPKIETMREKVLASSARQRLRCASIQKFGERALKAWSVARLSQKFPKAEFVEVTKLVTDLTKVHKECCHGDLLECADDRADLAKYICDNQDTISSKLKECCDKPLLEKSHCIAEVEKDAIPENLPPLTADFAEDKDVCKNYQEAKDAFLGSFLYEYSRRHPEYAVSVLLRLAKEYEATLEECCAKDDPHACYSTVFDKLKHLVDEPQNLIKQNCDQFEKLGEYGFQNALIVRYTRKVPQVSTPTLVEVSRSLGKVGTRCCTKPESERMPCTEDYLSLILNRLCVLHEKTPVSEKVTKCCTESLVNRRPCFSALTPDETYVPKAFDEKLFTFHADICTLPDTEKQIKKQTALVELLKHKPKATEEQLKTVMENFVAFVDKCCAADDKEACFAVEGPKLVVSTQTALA

[1] = probe aXIP binding to arrayed compounds – biochemical, NeuroSMM set, 635/667 nm fluorescence, primary screen (AID 1119); settings: small-molecule microarray, higher = more signal, called active from +8 up or from −8 down;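 further: probe is the protein aXip251-270 applied at 1 µg/mL to compound-printed slides; binding of probe to printed compounds measured as 667 nm fluorescence plus signal to noise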
[2] = probe aNOTCH3 binding on compound microarray – biochemical, small-molecule microarray, 635/667 nm fluorescence, primary screen (AID 1120); settings: higher = more signal;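 further: probe is a biotin-tagged antibody raised against NOTCH3 rather than NOTCH3 protein; score merges spot fluorescence near 667 nm with spot signal to noise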
[3] = probe aNOTCH2 binding on compound microarray – biochemical, small-molecule microarray, 635/667 nm fluorescence, primary screen (AID 1121); settings: higher = more signal;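 further: score merges feature fluorescence read at 667 nm with its signal to noise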
[4] = target: Carbonic anhydrase 2 (Homo sapiens) (UniProt P00918); assay: compounds binding carbonic anhydrase 2 – biochemical, small-molecule microarray, Alexa647-labelled CAII, profiling panel (AID 1122); settings: CAII-A647 binding fluorescence, higher = more signal
[5] = COS7 lysate on small-molecule microarray, probe aHis, 635 nm (AID 1123); settings: COS7 cell lysate, fluorescence, higher = more signal;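 further: z-score combines 667nm fluorescence intensity with signal-to-noise per printed compound spot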
[6] = probe aLAP1 signal on lysate-treated microarray – cell lysate, small-molecule microarray, COS7 lysate, primary screen (AID 1124); settings: probe aLAP1, fluorescence, higher = more signal;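 further: lysate comes from COS7 cells expressing LAP1 and is applied at 0.3 µg/mL; score merges spot fluorescence near 667 nm with signal-to-noise over triplicate slides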
Sam68 (KHDRBS1) = assay: compounds binding KHDRBS1 protein – biochemical, small-molecule microarray, 635 nm fluorescence, primary screen (AID 1125); settings: higher = more signal;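 further: score merges 667 nm channel intensity with signal to noise over triplicate slides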
[7] = tested on: Chordin-like protein 2 (CHRDL2); assay: compounds binding chordin-like 2 – biochemical, small-molecule microarray, 635 nm fluorescence, primary screen (AID 1126); settings: fluorescence 635 nm, higher = more signal;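 further: printed compound slides probed with Chrdl2 protein at 4 µg/mL for 1 h at 4 C; score merges 667 nm emission intensity with signal to noise over three replicate slides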
[8] = target: Concanavalin-A (Canavalia ensiformis) (UniProt P02866); assay: compounds binding concanavalin A lectin – biochemical, small-molecule microarray, Alexa647 label, 635 nm, artefact control for SMM control protein annotation, primary screen (AID 1127); settings: ConA-A647 binding fluorescence, higher = more signal;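 further: z combines 667 nm emission intensity with signal-to-noise across three replicate slides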
Chain of Concanavalin-A (Canavalia ensiformis) (P02866 whole entry, looked up): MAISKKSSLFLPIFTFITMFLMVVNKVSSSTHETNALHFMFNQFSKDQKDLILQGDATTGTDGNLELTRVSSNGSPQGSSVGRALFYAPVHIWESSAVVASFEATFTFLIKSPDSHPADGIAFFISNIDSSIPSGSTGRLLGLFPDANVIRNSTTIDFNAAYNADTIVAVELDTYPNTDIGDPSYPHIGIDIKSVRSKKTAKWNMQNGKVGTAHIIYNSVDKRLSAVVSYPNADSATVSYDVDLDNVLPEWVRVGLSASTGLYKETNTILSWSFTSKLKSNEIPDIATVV

[9] = compounds binding Alexa647 anti-His antibody – biochemical, small-molecule microarray, 635 nm fluorescence, artefact control for SMM control protein annotation, primary screen (AID 1128); settings: higher = more signal;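 further: score merges feature fluorescence with signal-to-noise for each printed compound spot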
[10] = tested on: Human papillomavirus type 1a E7 protein (residues 1-88); assay: HPV1a E7 small-molecule binders, primary screen, biochemical, small-molecule microarray, residues 1-88, 635 nm (AID 1129); settings: small-molecule microarray binding, fluorescence 635 nm; higher = more signal
[11] = target: Focal adhesion kinase 1 (Homo sapiens) (UniProt Q05397); assay: PTK2 protein binding on printed compound slides – biochemical, small-molecule microarray, 635/667 nm fluorescence, BSA, DTT, primary screen (AID 1130); settings: 635 nm fluorescence, higher = more signal;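 further: composite of spot emission at 667 nm and signal to noise over triplicate slides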
Chain of Focal adhesion kinase 1 (Homo sapiens) (Q05397 whole entry, looked up): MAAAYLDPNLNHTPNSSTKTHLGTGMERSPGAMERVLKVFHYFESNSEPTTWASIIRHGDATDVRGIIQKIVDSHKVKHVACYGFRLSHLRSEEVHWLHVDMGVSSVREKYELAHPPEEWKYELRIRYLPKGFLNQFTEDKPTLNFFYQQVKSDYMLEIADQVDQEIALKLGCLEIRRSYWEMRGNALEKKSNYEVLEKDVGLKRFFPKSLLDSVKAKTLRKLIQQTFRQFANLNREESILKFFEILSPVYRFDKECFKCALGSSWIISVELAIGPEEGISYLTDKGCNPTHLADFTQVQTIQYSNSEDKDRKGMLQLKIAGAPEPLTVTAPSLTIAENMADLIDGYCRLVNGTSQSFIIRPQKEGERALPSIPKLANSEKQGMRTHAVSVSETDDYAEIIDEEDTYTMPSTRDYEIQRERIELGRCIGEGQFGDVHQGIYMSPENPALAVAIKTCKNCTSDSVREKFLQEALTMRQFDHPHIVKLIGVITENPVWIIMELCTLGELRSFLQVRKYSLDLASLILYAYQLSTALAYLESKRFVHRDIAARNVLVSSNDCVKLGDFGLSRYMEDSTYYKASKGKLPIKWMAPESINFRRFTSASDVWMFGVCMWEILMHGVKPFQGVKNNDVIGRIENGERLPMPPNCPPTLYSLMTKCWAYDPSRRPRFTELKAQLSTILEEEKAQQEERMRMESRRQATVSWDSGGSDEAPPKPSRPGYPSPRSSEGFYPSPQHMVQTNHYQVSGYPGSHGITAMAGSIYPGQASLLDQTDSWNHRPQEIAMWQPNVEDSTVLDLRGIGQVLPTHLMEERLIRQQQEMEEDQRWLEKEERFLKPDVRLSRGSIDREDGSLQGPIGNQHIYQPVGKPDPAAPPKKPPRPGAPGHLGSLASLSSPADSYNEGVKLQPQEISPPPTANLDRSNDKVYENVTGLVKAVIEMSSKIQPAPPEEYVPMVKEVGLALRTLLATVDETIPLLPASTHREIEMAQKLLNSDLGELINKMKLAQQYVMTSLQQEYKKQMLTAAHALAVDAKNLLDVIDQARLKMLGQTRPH

[12] = tested on: Fibrinogen (Alexa647-labelled); assay: Alexa647-fibrinogen binding to printed small molecules – biochemical, small-molecule microarray, 635/667 nm fluorescence, artefact control for SMM control-protein annotation, profiling panel (AID 1131); settings: fibrinogen-A647 binding fluorescence, higher = more signal;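 further: z-score merges 667 nm fluorescence with per-spot signal-to-noise over triplicate slides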
[13] = target: Follistatin (Homo sapiens) (UniProt P19883); assay: FST protein binding to printed compounds – biochemical, small-molecule microarray, 635/667 nm fluorescence, primary screen (AID 1132); settings: 635 nm fluorescence, higher = more signal
Chain of Follistatin (Homo sapiens) (P19883 whole entry, looked up): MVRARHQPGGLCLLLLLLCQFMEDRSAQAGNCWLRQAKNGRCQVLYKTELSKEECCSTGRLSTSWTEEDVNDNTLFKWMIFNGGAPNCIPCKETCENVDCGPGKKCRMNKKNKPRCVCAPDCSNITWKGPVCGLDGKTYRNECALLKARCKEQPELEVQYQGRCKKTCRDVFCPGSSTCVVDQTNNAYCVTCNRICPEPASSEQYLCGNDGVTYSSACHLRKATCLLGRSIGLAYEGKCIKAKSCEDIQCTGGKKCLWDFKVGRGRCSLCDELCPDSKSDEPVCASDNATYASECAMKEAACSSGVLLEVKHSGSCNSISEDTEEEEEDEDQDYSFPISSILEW

[14] = target: Fibroblast growth factor 2 (Homo sapiens) (UniProt P09038); assay: basic fibroblast growth factor binding to printed compounds – biochemical, small-molecule microarray, 635/667 nm fluorescence, primary screen (AID 1133); settings: FGF2, fluorescence 635/667, higher = more signal
Chain of Fibroblast growth factor 2 (Homo sapiens) (P09038 whole entry, looked up): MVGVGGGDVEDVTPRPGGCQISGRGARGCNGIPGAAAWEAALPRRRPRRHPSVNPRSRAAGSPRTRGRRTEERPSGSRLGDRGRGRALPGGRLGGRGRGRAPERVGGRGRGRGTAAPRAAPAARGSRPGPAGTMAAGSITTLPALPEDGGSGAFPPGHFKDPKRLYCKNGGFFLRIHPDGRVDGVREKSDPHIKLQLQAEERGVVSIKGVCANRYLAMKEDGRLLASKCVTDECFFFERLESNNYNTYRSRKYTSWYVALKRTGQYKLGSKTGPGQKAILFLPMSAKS

[15] = JC-1 mitochondrial potential readout, lung cancer cells – cell-based, A549, JC-1 fluorescence, basal, 24 h, 100 nL, profiling panel (AID 1138); settings: higher = more signal;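 further: A549 lung adenocarcinoma cells under basal conditions with no added stimulus; test concentration not given here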
Lefty1 = Lefty1 protein binding to printed compounds – biochemical, small-molecule microarray, 635/667 nm fluorescence, primary screen (AID 1139); settings: fluorescence 635/667, higher = more signal
[16] = tested on: wheat germ agglutinin (Triticum aestivum), Alexa647-labelled; assay: Alexa647-WGA lectin binding to printed small molecules – biochemical, small-molecule microarray, 635/667 nm fluorescence, artefact control for SMM control-protein annotation, profiling panel (AID 1140); settings: WGA-A647 binding, 635 nm fluorescence, higher = more signal;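 further: score merges 667 nm feature emission with signal to noise over triplicate slides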
[17] = target: Luciferin 4-monooxygenase (Photinus pyralis) (UniProt P08659); assay: inhibition of purified Photinus pyralis luciferase – biochemical, luminescence, purified enzyme, 2006 set, primary screen (AID 1141); settings: purified firefly luciferase, SteadyGlo luminescence, 30 min; higher = more signal, called active from +8 up or from −8 down;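 further: cell-free assay with purified firefly luciferase at 100 ng per well in PBS; test concentration not given here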
Chain of Luciferin 4-monooxygenase (Photinus pyralis) (P08659 whole entry, looked up): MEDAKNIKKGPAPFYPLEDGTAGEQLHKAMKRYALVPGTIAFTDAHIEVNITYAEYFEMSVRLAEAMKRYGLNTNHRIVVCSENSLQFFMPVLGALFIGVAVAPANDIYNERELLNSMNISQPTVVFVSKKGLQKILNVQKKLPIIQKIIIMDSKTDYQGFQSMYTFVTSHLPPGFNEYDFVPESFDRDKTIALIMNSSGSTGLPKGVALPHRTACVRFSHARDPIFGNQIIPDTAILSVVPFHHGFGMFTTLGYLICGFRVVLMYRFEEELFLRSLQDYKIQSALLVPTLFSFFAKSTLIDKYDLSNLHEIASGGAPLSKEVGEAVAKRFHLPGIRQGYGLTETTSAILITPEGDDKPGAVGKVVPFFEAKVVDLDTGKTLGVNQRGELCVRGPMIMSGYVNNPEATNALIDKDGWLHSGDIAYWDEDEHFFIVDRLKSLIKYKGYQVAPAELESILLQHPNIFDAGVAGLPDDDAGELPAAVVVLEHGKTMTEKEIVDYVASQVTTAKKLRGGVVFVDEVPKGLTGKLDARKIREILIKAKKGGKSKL

Row | SMILES | composite z-score (Albumin (Bos taurus)) | composite Z-score [1] | composite z-score [2] | composite z-score [3] | composite z-score [4] | composite z-score [5] | composite z-score [6] | composite z-score (Sam68 (KHDRBS1)) | composite z-score [7] | composite z-score [8] | composite z-score [9] | composite z-score [10] | composite z-score [11] | composite z-score [12] | composite z-score [13] | composite z-score [14] | z-score [15] | composite z-score (Lefty1) | composite z-score [16] | z-score [17]
1 | COCCCN1C(=O)[C@@]2(Cc3ccccc31)c1ccccc1C(=O)N(Cc1ccccc1C(F)(F)F)[C@H]2c1ccc(CO)cc1 | -0.857 | 0.225 (inactive) | -0.401 | 0.402 | 0.138 | -0.176 | -0.395 | 1 | 1.09 | 0.961 | -0.169 | 0.439 | 0.521 | -0.371 | 1.26 | 1.14 | 0.317 | 0.469 | 0.101 | -0.259 (inactive)
2 | CC1CC/C=C\[C@H]2OC34C=CCN(c5ccc(Cl)cc5)C(=O)[C@H]3N(CCO)C(=O)[C@]4(C)C2C(=O)O1 (stereo not given in full) | -0.0427 | -0.0662 (inactive) | -0.152 | -0.149 | 0.902 | -0.507 | 0.627 | 0.409 | -0.961 | -0.206 | 3.56 | -0.0955 | 1.67 | -1.84 | -0.338 | -0.492 | -0.259 | -0.49 | 0.811 | 0.259 (inactive)
3 | C=C/C=C/[C@H]1C(=C)CN([C@@H](Cc2ccccc2)C(=O)OC)[C@@H]1[C@H](O)Cc1ccccc1 | -0.668 | -0.624 (inactive) | -0.235 | -0.195 | -0.174 | 0.25 | 0.161 | -0.24 | -0.0454 | -0.243 | -0.677 | -0.748 | -0.526 | -0.108 | 0.174 | -0.348 | 0.0936 | -0.426 | 0.0321 | -0.494 (inactive)
4 | CO[C@H]1O[C@H](CO)[C@@H](OC(=O)Nc2ccc(Br)cc2)[C@H](OC(=O)c2cc3ccccc3[nH]2)[C@H]1OC(=O)c1cc2ccccc2[nH]1 | 0.93 | 0.907 (inactive) | -0.04 | -0.101 | 0.386 | 1.25 | 0.451 | 1.33 | 0.283 | 1.14 | 1.69 | 1.14 | 0.468 | 0.967 | 0.729 | 0.355 | -1.07 | 0.311 | 0.723 | -1.75 (inactive)
5 | COc1ccc(C(=O)O[C@H]2CC[C@]3(C)C4=C(CCC3C2(C)C)[C@]2(C)CC[C@H]([C@H](C)CCCC(C)C)[C@@]2(C)CC4)cc1 (stereo not given in full) | 0.12 | -0.482 (inactive) | 0.236 | -0.149 | -0.008 | 0.688 | 0.064 | 0.154 | 0.575 | 0.447 | 0.541 | 0.607 | -0.0307 | 0.206 | 0.625 | 0.483 | 1.41 | 0.493 | 0.103 | -0.384 (inactive)
6 | NCCCCCNC(=O)[C@@H]1C[C@@H]2C(=O)NCC(=O)N2[C@@H]1c1ccc(O)cc1 | 0.802 | 0.126 (inactive) | -0.0889 | -0.108 | 0.558 | 0.899 | 0.249 | 1.31 | 0.831 | 1.06 | 2.18 | 1.19 | 0.0992 | 0.948 | 1.51 | 1.79 | 1.41 | 1.76 | 0.891 | -1.11 (inactive)
7 | COc1ccc([Si](C)(C)[C@@H]2[C@@H](CCO)O[C@]3(C(=O)N(Cc4ccc(N5C(=O)COc6ccccc65)cc4)c4ccccc43)[C@H]2C)cc1 | 0.671 | -0.539 (inactive) | 0.305 | -0.0924 | 0.59 | 1.55 | 0.844 | 1.33 | 0.106 | 1.07 | 1.58 | 1.18 | 0.571 | 0.814 | 0.59 | 0.621 | -0.342 | 0.955 | 0.978 | 0.686 (inactive)
8 | COC(=O)[C@@]1(Cc2ccc(OC)cc2)[C@H]2c3cc(C(=O)N(C)C)n(CCN4CNCC4=O)c3C[C@H]2CN1C(=O)c1ccccc1 | 0.854 | -0.704 (inactive) | 0.0539 | 0.0228 | 0.879 | 0.287 | 0.898 | -0.668 | -0.386 | -0.61 | 0.492 | 0.803 | 0.598 | 0.151 | -0.589 | -0.294 | 1 | -0.44 | 0.459 | 2.82 (inactive)
9 | COc1ccc(C#Cc2ccc3c(c2)[C@]2(C(=O)N3)[C@H](c3ccccc3OCCO)N3[C@H](c4ccccc4)[C@H](c4ccccc4)OC(=O)[C@H]3[C@@H]2C(=O)O)cc1 | 0.702 | -0.274 (inactive) | 0.671 | 0.114 | 0.473 | 2.27 | 0.649 | 1.3 | -0.0011 | 1.15 | 1.61 | 1.22 | 0.191 | 0.951 | 0.694 | 0.314 | -2.59 | 1.15 | 1.28 | -3.9 (inactive)
10 | O=C1C[C@]2(c3ccc([N+](=O)[O-])cc3)C(=O)N(CCN3CCOCC3)c3cc(CO)ccc3[C@H]2N1C1CCCCC1 | 0.883 | -0.598 (inactive) | -0.221 | -0.0904 | 0.646 | 0.294 | -0.467 | 0.197 | -0.337 | -0.172 | -0.106 | -1.24 | -0.617 | 0.975 | -0.414 | 0.189 | 0.631 | -0.599 | 0.409 | -0.648 (inactive)
11 | C=CCOC(=O)[C@@H]1[C@H]2C(=O)O[C@H](c3ccccc3)[C@H](c3ccccc3)N2[C@H](c2ccc(OCCOC(=O)[C@@H]3C[C@@H]4C(=O)N5CCC[C@H]5C(=O)N4[C@@H]3c3ccc(O)cc3)cc2)[C@@]12C(=O)Nc1ccc(I)cc12 | 0.71 | 1.23 (inactive) | -0.0831 | -0.145 | 0.419 | 1.33 | -0.0072 | 1.19 | 0.593 | 1.12 | 0.426 | 1.19 | 0.928 | 0.837 | 1.29 | 1.2 | -1.58 | 0.793 | 0.635 | -0.291 (inactive)

— PubChem BioAssay
